In PubChem BioAssay (Tox21):
Inconclusive results are not listed. A call without a number means that no potency is given here. Active and inactive are the calls of the source. Unless noted, calls follow the shape of the dose curve; as a rule, active = well fitted curve in the direction sought with a large enough effect in the repeat runs; inconclusive = weak or mixed curves; inactive = no such curve, though single readings can be large; an effect the other way counts as inactive or inconclusive.

What was measured:
[1] = qHTS assay to identify small molecule antagonists of the thyroid receptor (TR) signaling pathway - cell viability counter screen (AID 743064); details: GH3.TRE-Luc viability, CellTiter-Fluor, 24 h; series mostly up to 70.3 µM; also: nearly all actives have a fitted effect of over 50% in size; also: potency is read from the fitted curve at half-maximal effect
Summary of the method: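 Fluorescence from CellTiter-Fluor, added after 23.5 h exposure at 37 °C, reported viability of GH3.TRE-Luc cells co-treated with compound and 1 nM T3. Measured in the same wells as the luciferase TR readout.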

[2] = molecular target: Estrogen receptor (Homo sapiens) (UniProt P03372); test: qHTS assay to identify small molecule antagonists of the estrogen receptor alpha (ER-alpha) signaling pathway (AID 743069; active = well fitted curve in the direction sought with a large enough effect in the signal ratio in the repeat runs, not every such curve was filed as active; the % refers to the signal ratio); details: HEK293 ER-alpha-UAS-bla, beta-lactamase ratio, antagonist mode; series mostly up to 69.4 µM
Estrogen receptor (Homo sapiens), sequence (P03372 whole entry, looked up): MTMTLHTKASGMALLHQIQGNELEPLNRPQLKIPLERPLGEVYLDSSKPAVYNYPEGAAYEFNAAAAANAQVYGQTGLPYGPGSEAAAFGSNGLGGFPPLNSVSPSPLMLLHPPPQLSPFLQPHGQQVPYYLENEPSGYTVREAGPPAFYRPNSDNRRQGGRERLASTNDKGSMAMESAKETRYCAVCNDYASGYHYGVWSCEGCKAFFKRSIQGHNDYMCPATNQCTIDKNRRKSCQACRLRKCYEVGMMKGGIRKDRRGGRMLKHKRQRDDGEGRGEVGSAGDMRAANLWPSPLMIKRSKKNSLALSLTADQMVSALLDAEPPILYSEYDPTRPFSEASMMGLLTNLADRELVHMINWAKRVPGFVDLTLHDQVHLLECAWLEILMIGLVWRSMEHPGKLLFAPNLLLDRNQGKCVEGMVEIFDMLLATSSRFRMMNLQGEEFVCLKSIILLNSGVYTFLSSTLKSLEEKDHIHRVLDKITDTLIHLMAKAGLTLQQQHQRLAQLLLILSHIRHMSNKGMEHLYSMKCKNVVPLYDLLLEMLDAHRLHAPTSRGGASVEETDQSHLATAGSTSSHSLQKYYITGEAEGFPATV
Summary of the method: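 In this cell-based reporter format, GripTite HEK293 cells harbouring ER-alpha-UAS-bla were grown overnight with 2% charcoal-stripped FBS, dosed with DMSO-dissolved compounds, then challenged with 17beta-estradiol. After 18 hr at 37C, beta-lactamase activity was detected by FRET fluorescence.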

[3] = molecular target: Estrogen receptor (Homo sapiens) (UniProt P03372); test: qHTS assay to identify small molecule agonists of the estrogen receptor alpha (ER-alpha) signaling pathway (AID 743075; calls by dose curve); details: HEK293 ER-alpha-UAS-bla, beta-lactamase FRET ratio, 18 h; series mostly up to 70.1 µM
[4] = qHTS assay to identify small molecule antagonists of the estrogen receptor alpha (ER-alpha) signaling pathway using the BG1 cell line - cell viability counter screen (AID 743081); details: BG1Luc4E2 viability, CellTiter-Fluor, 22 h; series mostly up to 70.3 µM;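 also: compound given together with 17beta-estradiol as the ER stimulus; nearly all actives have a fitted effect of over 45% in size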; also: potency is read from the fitted curve at half-maximal effect
[5] = molecular target: Aromatase (Homo sapiens) (UniProt P11511); test: qHTS assay to identify aromatase inhibitors (AID 743083); details: MCF-7 aro ERE, testosterone-driven ERE luciferase, 24 h; series mostly up to 70.3 µM; also: nearly all actives have a fitted effect of over 55% in size; also: potency is read from the fitted curve at half-maximal effect
Aromatase (Homo sapiens), sequence (P11511 whole entry, looked up): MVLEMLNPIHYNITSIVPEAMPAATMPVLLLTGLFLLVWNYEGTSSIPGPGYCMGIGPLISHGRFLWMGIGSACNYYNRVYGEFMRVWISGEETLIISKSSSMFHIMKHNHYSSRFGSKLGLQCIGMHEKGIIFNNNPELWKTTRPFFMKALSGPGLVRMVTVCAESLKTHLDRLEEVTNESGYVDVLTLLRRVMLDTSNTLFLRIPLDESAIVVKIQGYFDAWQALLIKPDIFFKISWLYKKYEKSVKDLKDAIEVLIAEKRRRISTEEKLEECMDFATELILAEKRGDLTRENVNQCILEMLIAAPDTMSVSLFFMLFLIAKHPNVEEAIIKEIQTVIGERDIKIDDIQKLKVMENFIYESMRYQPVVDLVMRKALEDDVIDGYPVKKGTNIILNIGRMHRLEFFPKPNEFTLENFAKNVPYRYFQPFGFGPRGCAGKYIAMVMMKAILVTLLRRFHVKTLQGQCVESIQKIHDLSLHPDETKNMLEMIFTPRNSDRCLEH

[6] = qHTS assay to identify small molecule antagonists of the thyroid receptor (TR) signaling pathway (AID 743065); details: GH3.TRE-Luc, T3-stimulated luciferase inhibition, 23.5 h; series mostly up to 70.3 µM; also: nearly all actives have a fitted effect of over 55% in size
Summary of the method: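 GH3.TRE-Luc rat pituitary cells (two TREs driving luciferase) were dosed with compound, then stimulated with 1 nM T3 (final) for 23.5 h at 37 C. ONE-Glo luminescence was the read-out, with CellTiter-Fluor fluorescence as the cytotoxicity counter-screen.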

[7] = tested on: thyroid hormone receptor (rat, GH3 cells); test: qHTS assay to identify small molecule agonists of the thyroid receptor (TR) signaling pathway (AID 743066; calls by dose curve); details: GH3.TRE-Luc cells, TR agonist luciferase, 24 h; series mostly up to 83.9 µM
[8] = molecular target: Estrogen receptor (Homo sapiens) (UniProt P03372); test: qHTS assay to identify small molecule agonists of the estrogen receptor alpha (ER-alpha) signaling pathway using the BG1 cell line (AID 743079); details: BG1Luc4E2 cells, ERE-luciferase agonist, 22 h; series mostly up to 70.3 µM; also: nearly all actives have a fitted effect of over 20% in size; also: potency is read from the fitted curve at half-maximal effect
[9] = qHTS assay to identify small molecule antagonists of the estrogen receptor alpha (ER-alpha) signaling pathway using the BG1 cell line (AID 743080; calls by dose curve;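 also: BG1 cells stimulated with 17beta-estradiol alongside compound; nearly all actives have a fitted effect of over 25% in size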); details: BG1Luc4E2 ERE-luciferase antagonist mode, luminescence; series mostly up to 70.3 µM
Summary of the method: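 Luciferase inhibition measured with ONE-Glo after 30 min at RT in BG1Luc4E2 cells given test compounds and 17beta-estradiol for 21.5 h at 37 C; CellTiter-Fluor viability read in the same wells beforehand.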

[10] = qHTS assay to identify small molecule antagonists of the estrogen receptor alpha (ER-alpha) signaling pathway - cell viability counter screen (AID 743074; calls by dose curve; also: nearly all actives have a fitted effect of over 45% in size); details: ERalpha-bla HEK293 viability, CellTiter-Glo luminescence, 18 h; series mostly up to 69.4 µM

Row | Structure (SMILES) | Potency [1] | Potency [2] | Potency [3] | Potency [4] | Potency [5] | Potency [6] | Potency [7] | Potency [8] | Potency [9] | Potency [10]
1 | CCN(Cc1cccc(S(=O)(=O)O)c1)c1ccc(C(=C2C=CC(=[N+](CC)Cc3cccc(S(=O)(=O)O)c3)C=C2)c2ccc(O)cc2S(=O)(=O)[O-])cc1 | 37.1 µM (active) | inactive | inactive | 33.1 µM (active) | 18.6 µM (active) | – | – | – | – | –
2 | Nc1ccc(F)cc1 | inactive | – | inactive | inactive | inactive | inactive | inactive | inactive | inactive | –
3 | FC(F)(F)C(F)(F)C(F)(F)C(F)(F)CCI | inactive | inactive | inactive | inactive | inactive | – | – | 27.9 µM (active) | inactive | inactive
4 | Cc1cc(CCC(=O)OCCOCCOCCOC(=O)CCc2cc(C)c(O)c(C(C)(C)C)c2)cc(C(C)(C)C)c1O | inactive | – | – | inactive | inactive | – | inactive | – | – | inactive
